PubChem BioAssay
Entries with a potency or affinity are not part of this list. Results filed as inconclusive are left out. Calls of active or inactive are those of the source. Unless noted, no rule for the calls is given here.

Key:
[1] = inhibitors of CMV-promoter luciferase reporter, dose response, counter-screen for Pax8 inhibitor project, cell-based, HEK293, luminescence, dry powder (AID 743020;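 active = signal-lowering compounds whose fitted half-maximal concentration is at or below twice the top tested dose in every run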;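 also: HEK293 cells stably expressing the CMV luciferase reporter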)
[2] = non-specific cell cytotoxicity, dose response, cytotoxicity control for PAX8 inhibitor project, plate reader, dry powder samples (AID 743021)
[3] = IGROV1 ovarian cancer cell cytotoxicity, dose response, PAX8 inhibitor project, plate reader, dry powder samples (AID 743043);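 also: more negative means fewer viable cells or more cytotoxicity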
[4] = NIH:OVCAR-3 ovarian cancer cell cytotoxicity, dose response, PAX8 inhibitor project, plate reader, dry powder samples (AID 743044); conditions: max activity: at 35 µM, active compounds read low unless noted
[5] = IOSE-T80 ovarian epithelial cell cytotoxicity, dose response, cytotoxicity control for PAX8 inhibitor project, plate reader, dry powder samples (AID 743045);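 also: 0% = neutral control median and -100% = positive control median; more negative values mean more cell killing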
[6] = cytotoxicity in OVCAR8 ovarian cancer cells, dose response, PAX8 project, cell-based, plate reader, dry powder samples (AID 743197)
[7] = A2780 ovarian cancer cell cytotoxicity, dose response, cytotoxicity control, plate reader, dry powder samples (AID 743046);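 also: 0% = neutral control wells and -100% = cytotoxic reference compound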
[8] = HepG2 cell cytotoxicity, dose response, cytotoxicity control, plate reader, cherry-pick, antagonist series (AID 743416);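 also: 0% = neutral control wells and -100% = positive control wells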

Measured: max activity

C[C@@H]1CN([C@@H](C)CO)C(=O)Cc2cc(NC(=O)NC3CCCCC3)ccc2O[C@@H]1CN(C)Cc1ccc(-c2ccccc2)cc1
inactive: [1] | [2] | [3] | [4] 0% [active compounds read low] | [5] | [6]

COc1cccc(-c2ccc([C@H]3[C@@H](CO)N(C(=O)Cc4ccccc4)[C@H]3C#N)cc2)c1
inactive: [1] | [2] | [3] | [5] | [6]

CC(C)CCCCCCCCCCCCC(=O)NCC(=O)NC1C(C)OC(Nc2ncnc3nc[nH]c23)C(O)C1O (stereo not drawn)
inactive: [2]

C[C@H](CO)N1C[C@H](C)[C@H](CN(C)Cc2ccc(C(F)(F)F)cc2)OCCCC[C@H](C)Oc2ccc(NS(=O)(=O)c3ccccc3)cc2C1=O
inactive: [1] | [5] | [7]

Cc1ccc(S(=O)(=O)N(C)C[C@H]2Oc3cc(C#Cc4ccncc4)ccc3S(=O)(=O)N([C@@H](C)CO)C[C@@H]2C)cc1
inactive: [1] | [2] | [3] | [5] | [7]

C[C@H]1CN([C@@H](C)CO)C(=O)c2cc(NS(=O)(=O)c3ccccc3)ccc2O[C@@H]1CN(C)Cc1ccc(Oc2ccccc2)cc1
inactive: [1] | [2] | [3] | [4] -20.4% [at 8 µM, active compounds read low] | [5] | [6]

C[C@@H]1CN([C@@H](C)CO)C(=O)Cc2cc(NS(=O)(=O)c3ccc(Cl)cc3)ccc2O[C@H]1CN(C)Cc1ccc(Oc2ccccc2)cc1
inactive: [1] | [2] | [5] | [7]

C=C1C(=O)C2=CC1CCC(=O)C1(C)CCC(OC(C)=O)C(C)(C)C1CC2O (stereo not drawn)
inactive: [2]

CCCn1c(C)cc(C(=O)CN2C(=O)c3ccccc3S2(=O)=O)c1C
not listed: [5] | [6]
inactive: all other assays above

COc1ccc(C(=O)c2ccc(Cl)c([N+](=O)[O-])c2)cc1
inactive: [2]

CCOC(=O)c1c(-c2ccc(F)cc2)csc1NC(=O)CN1C(=O)NC2(CCCCC2C)C1=O (stereo not drawn)
inactive: [2]

Cc1ccccc1CNC(=O)C1CCCN(c2nnc(C)c3c(C)n(-c4ccccc4)nc23)C1 (stereo not drawn)
inactive: [1] | [2] | [7]

C[C@H]1CN([C@@H](C)CO)C(=O)Cc2cc(NC(=O)NC3CCCCC3)ccc2O[C@H]1CN(C)S(=O)(=O)c1ccc(Cl)cc1
not listed: [4] | [8]
inactive: all other assays above

COc1ccc(-c2ccc(C3[C@@H]4CN(C(=O)Nc5cccc(F)c5)C[C@H]3N4)cc2)cc1 (stereo partly drawn)
inactive: [1] | [5] | [7]

Cc1nc2sc(C(c3ccco3)N3CCN(C(c4ccccc4)c4ccccc4)CC3)c(O)n2n1 (stereo not drawn)
inactive: [1] | [2] | [5] | [7]

C[C@H]1CCCCO[C@H](CN(C)Cc2ccc(C(F)(F)F)cc2)[C@@H](C)CN([C@@H](C)CO)C(=O)c2cc(NS(=O)(=O)c3ccc(Cl)cc3)ccc2O1
inactive: [1] | [2] | [4] 16.3% [at 1 µM, active compounds read low] | [5] | [7]

O=C(Nc1cccc(-c2ccc(N3CCCCC3)nn2)c1)C(F)(F)F
inactive: [2]

COc1cc2nc(C3CCC3)nc(N3CCN(c4ccccc4OC)CC3)c2cc1OC
inactive: [2]

C[C@@H]1CN([C@H](C)CO)C(=O)c2cc(NS(=O)(=O)c3ccc(Cl)cc3)ccc2O[C@@H](C)CCCCO[C@@H]1CN(C)Cc1ccccc1
inactive: [1] | [3] | [4] 22% [at 1 µM, active compounds read low] | [5] | [7] | [6]

C[C@@H]1CCCCO[C@@H](CN(C)S(=O)(=O)c2ccc(Cl)cc2)[C@H](C)CN([C@H](C)CO)C(=O)c2cc(NS(=O)(=O)c3ccc(F)cc3)ccc2O1
inactive: [1] | [2] | [4] 22.4% [at 2.1 µM, active compounds read low] | [5] | [7] | [6]

Cc1ccc(S(=O)(=O)CC(CN2CCCCC2)N2CCCCC2)cc1 (stereo not drawn)
inactive: [1] | [2] | [4] | [5] | [7]

C[C@H]1CCCCO[C@@H](CN(C)Cc2ccc(C(F)(F)F)cc2)[C@@H](C)CN([C@@H](C)CO)C(=O)c2cc(NC(=O)c3ccccc3)ccc2O1
inactive: [1] | [2] | [5] | [7]

C[C@@H]1CN([C@@H](C)CO)C(=O)c2cc(NC(=O)c3ccccc3)ccc2O[C@@H](C)CCCCO[C@@H]1CN(C)Cc1ccc(C(F)(F)F)cc1
inactive: [1] | [2] | [3] | [5] | [7]

CCC(=O)NC(c1ccc(C)cc1)c1ccc2cccnc2c1O (stereo not drawn)
inactive: [2]

CCN(CC(=O)Nc1c(F)cccc1F)C(=O)c1cc(S(=O)(=O)N(C)C)ccc1N1CCCC1
inactive: [1] | [2] | [4] | [5] | [7]

COc1cc(-c2cnc3c(NC=O)cc(-c4ccccc4)cn23)cc(OC)c1OC
inactive: [2]

C[C@H]1CCCCO[C@H](CN(C)Cc2ccc(C(F)(F)F)cc2)[C@@H](C)CN([C@@H](C)CO)C(=O)c2cc(NC(=O)c3ccccc3)ccc2O1
inactive: [1] | [2] | [5] | [7] | [6]

N#C[C@@H]1[C@H](c2ccc(C#CC3CCCCC3)cc2)[C@H](CO)N1S(=O)(=O)c1ccccc1
inactive: [1] | [2] | [5] | [7] | [6]

COc1ccc(S(=O)(=O)Nc2ccc3c(c2)C(=O)N([C@@H](C)CO)C[C@H](C)[C@@H](CN(C)Cc2ccc(C(F)(F)F)cc2)OCCCC[C@H](C)O3)cc1
inactive: [1] | [2] | [5] | [7]

Cc1noc(C)c1S(=O)(=O)N(C)C[C@H]1OCCCC[C@@H](C)Oc2ccc(NS(=O)(=O)c3ccc(Cl)cc3)cc2C(=O)N([C@@H](C)CO)C[C@@H]1C
inactive: [1] | [2] | [3] | [5]
